Source: publication PMC5540273 (PLoS ONE, 2017)
Values joined by “and” are separate entries in the source; they are usually repeats but may differ in a detail not shown here. Equal values may be shown once. Read-outs that look alike come from different tables or passages of the source.

Assays:
SIK2 = settings: n = 1
SIK = settings: concentration: 1 μM, replicates: in singlicate; n = 1
SLK = settings: n = 1
SNARK = test system: T1, SNARK; settings: n = 1
T1 construct: gene NUAK2

SNRK = settings: concentration: 1 μM, replicates: in singlicate; n = 1
SRC = settings: n = 1
SRMS = settings: concentration: 1 μM, replicates: in singlicate; n = 1
SRPK1 = settings: n = 1
SRPK2 = settings: concentration: 1 μM, replicates: in singlicate; n = 1
SRPK3 = settings: concentration: 1 μM, replicates: in singlicate; n = 1
[1] = concentration: 1 μM, replicates: in singlicate
[2] = concentration: 1 μM,replicates: in singlicate, 1 µM
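Further: KINOMEscan kinase panel screen.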

SMILES | %Inh (SIK2; [1]) | %Inh (SIK) | %Inh (SLK; [1]) | %Inh (SNARK; [1]) | %Inh (SNRK) | %Inh (SRC; [1]) | %Inh (SRMS) | %Inh (SRPK1; [1]) | %Inh (SRPK2) | %Inh (SRPK3) | %Inh (SIK2; [2]) | %Inh (SLK; [2]) | %Inh (SNARK; [2]) | %Inh (SRC; [2]) | %Inh (SRPK1; [2])
Cn1ccc2ncnc(Oc3ccc(Nc4nc5ccccc5[nH]4)cc3)c21 | 10% | 0% | 14% | 0% | 0% | 3% | 0% | 0% | 7% | 0% |  |  |  |  | 
Cl.Oc1ccc(-c2nc(-c3ccccc3)[nH]c2-c2ccncc2)cc1 [SB-428218] | 0% | 0% | 28% | 0% | 5% | 33% | 7% | 0% | 0% | 3% |  |  |  |  | 
COc1cccc(NC(=O)NC2CCN(c3ccnc(Nc4ccc(F)cc4)n3)C2)c1 (stereo not drawn) [GSK1379721] | 0% | 0% | 0% | 0% | 0% | 0% | 0% | 0% | 5% | 0% |  |  |  |  | 
Nc1nc(-c2nccs2)c(-c2ccnc3ccccc23)s1 [GW693542] | 0% | 0% | 9% | 8% | 0% | 0% | 0% | 20% | 0% | 31% |  |  |  |  | 
CS(=O)(=O)c1ccc(-c2c(-c3ncn[nH]3)sc(N3CCOCC3)c2C#N)cc1 | 0% | 39% | 3% | 0% | 7% | 0% | 0% | 0% | 0% | 0% |  |  |  |  | 
CSc1nn2c(=O)cc(N3CCOCC3)nc2n1Cc1cccc(C(F)(F)F)c1C [GSK2363608] |  | 0% |  |  | 0% |  | 0% |  | 0% | 0% | 4% and 0% | 20% and 3% | 18% and 0% | 3% and 0% | 34% and 16%
O=C(Nc1n[nH]c2nc(-c3nccs3)c(Br)cc12)C1CC1 [SB-742251] | 0% | 6% | 0% | 0% | 0% | 0% | 0% | 19% | 21% | 0% |  |  |  |  | 
O=C(Nc1n[nH]c2cc(-c3cccc(F)c3F)ccc12)C1CC1 [SB-733894] | 0% | 0% | 0% | 1% | 3% | 0% | 3% | 44% | 22% | 5% |  |  |  |  | 
Fc1cccc(COc2nnc(-c3ccc4c(c3)CCO4)o2)c1 | 0% | 0% | 0% | 0% | 0% | 0% | 5% | 0% | 0% | 7% |  |  |  |  | 
Cc1cccc(-c2nc(Nc3ccncc3)c3ccccc3n2)n1 [GW855857] | 0% | 4% | 18% | 0% | 0% | 20% | 0% | 0% | 54% | 15% |  |  |  |  | 
CN1C(=O)C(Nc2ccc(Cl)c(C(=O)O)c2)=C(c2ccc(Cl)cc2)C1=O [SB-404290] | 0% | 0% | 13% | 8% | 0% | 0% | 19% | 20% | 12% | 15% |  |  |  |  | 
Cn1cncc1-c1ccc2ncnc(Nc3ccc(OCc4ccccc4)cc3)c2c1 [GW320571] | 13% | 6% | 19% | 0% | 86% | 2% | 0% | 0% | 0% | 25% |  |  |  |  | 
Cc1c(Cn2ccn3c(=O)cc(N4CCOCC4)nc23)cccc1C(F)(F)F [GSK2289044] | 0% | 0% | 13% | 5% | 0% | 0% | 0% | 12% | 0% | 0% |  |  |  |  | 
CC(=O)Nc1nc2cnc(Nc3cc(NC(=O)c4cccc(CCC#N)c4)ccc3C)nc2s1 | 0% | 16% | 14% | 9% | 33% | 18% | 0% | 17% | 22% | 0% |  |  |  |  | 
Fc1cc(Cl)ccc1Nc1ccnc2cc(I)ccc12 [GW551191] | 49% | 29% | 0% | 0% | 0% | 0% | 0% | 7% | 0% | 8% |  |  |  |  | 
NC(=O)c1nnc2ccccc2c1N | 6% | 9% | 0% | 67% | 14% | 6% | 0% | 45% | 0% | 32% |  |  |  |  | 
CC1=C(C(=O)Nc2cc3cn[nH]c3cc2F)C(c2ccc(C(F)(F)F)cc2)CC(=O)N1 (stereo not drawn) [GSK429286] | 0% | 0% | 1% | 80% | 0% | 0% | 0% | 0% | 0% | 0% |  |  |  |  | 
COc1cc(Nc2nccc(N3CCC(NC(=O)Nc4cc(C)ccc4C)C3)n2)cc(OC)c1OC (stereo not drawn) [GSK1379762] | 6% | 0% | 23% | 23% | 0% | 24% | 0% | 53% | 0% | 29% |  |  |  |  | 

SMILES | %Inh (SIK2; [1]) | %Inh (SIK) | %Inh (SLK; [1]) | %Inh (SNARK; [1]) | %Inh (SNRK) | %Inh (SRC; [1]) | %Inh (SRMS) | %Inh (SRPK1; [1]) | %Inh (SRPK2) | %Inh (SRPK3) | %Inh (SIK2; [2]) | %Inh (SLK; [2]) | %Inh (SNARK; [2]) | %Inh (SRC; [2]) | %Inh (SRPK1; [2])
Cc1cc(-c2ccc3c(c2)CC[C@@H](N[C@@H](C)c2ccccc2)C3)cnc1N.Cl [GW412617] | 3% | 12% | 29% | 8% | 0% | 4% | 0% | 24% | 0% | 9% |  |  |  |  | 
Cc1cccc(-c2nc(C)cc(Nc3ccncc3)n2)n1 [GSK257997] | 0% | 0% | 42% | 4% | 0% | 0% | 0% | 35% | 0% | 11% |  |  |  |  | 
CC(C)(C)c1ccc(C(=O)Nc2cn3cc(Cl)ccc3n2)cc1 | 0% | 4% | 24% | 0% | 0% | 0% | 0% | 0% | 0% | 0% |  |  |  |  | 
Cc1ccc(NC(=O)Nc2cc(C(C)(C)C)nn2-c2ccccc2)cc1 [GSK1014915] | 4% | 0% | 44% | 0% | 0% | 2% | 0% | 21% | 0% | 2% |  |  |  |  | 
COc1ccc(C2=C(Nc3cccc(C(=O)O)c3)C(=O)NC2=O)cc1 [SB-390765] | 9% | 14% | 7% | 8% | 0% | 3% | 21% | 0% | 0% | 19% |  |  |  |  | 
COc1ccc(Nc2nccc(-c3cccc(NC(=O)c4cc5cc(F)ccc5[nH]4)c3)n2)cc1 [GSK1229782] | 1% | 17% | 29% | 33% | 0% | 63% | 0% | 44% | 18% | 0% |  |  |  |  | 
Cc1c(O)cccc1Nc1ccnc2ccc(C(F)(F)F)cc12.Cl [GW466413] | 0% | 0% | 8% | 0% | 0% | 79% | 1% | 21% | 0% | 0% |  |  |  |  | 
Cl.c1ccc(-c2n[nH]cc2-c2ccnc(-c3ccc(CN4CCOCC4)cc3)c2)nc1 [GW776245] | 0% | 23% | 0% | 0% | 0% | 15% | 0% | 0% | 0% | 41% |  |  |  |  | 
COc1ccc(CNC(=O)NC2CCN(c3ccnc(Nc4cc(OC)c(OC)c(OC)c4)n3)C2)cc1 (stereo not drawn) [GSK1379748] | 0% | 0% | 0% | 25% | 0% | 14% | 0% | 11% | 31% | 0% |  |  |  |  | 
O=C1NC(=O)C(N2CCc3ccccc32)=C1c1ccccc1Cl [SB-373598] | 6% | 0% | 29% | 11% | 1% | 18% | 98.3% | 0% | 0% | 33% |  |  |  |  | 
COC(=O)c1c(-c2ccccc2)c2cc(OC)ccc2c(=O)n1Cc1ccccc1 | 6% | 1% | 0% | 12% | 1% | 8% | 0% | 5% | 9% | 11% |  |  |  |  | 
Cc1cccc(-c2nc(-c3ccc(S(C)(=O)=O)cc3)sc2-c2ccnc(NCCc3ccccc3)c2)c1 | 11% | 7% | 7% | 0% | 7% | 0% | 0% | 0% | 23% | 0% |  |  |  |  | 
COC(=O)c1c(-c2ccccc2)c2cc(C(=O)O)ccc2c(=O)n1Cc1ccccc1 | 0% | 0% | 16% | 5% | 0% | 0% | 0% | 0% | 0% | 0% |  |  |  |  | 
Cc1ccc(C(=O)Nc2ccc(Nc3ccnc4cc(-c5ccccn5)ccc34)cc2O)cc1.Cl [GW440146] | 0% | 18% | 0% | 0% | 0% | 56% | 80% | 27% | 0% | 3% |  |  |  |  | 
Cc1ccc(NC(=O)Nc2cccc(Cl)c2)cc1-c1ccc(C(=O)Nc2ccncc2)cc1 [GSK1398468] | 0% | 5% | 6% | 0% | 2% | 0% | 0% | 0% | 0% | 0% |  |  |  |  | 
Cc1cccc(-c2nc(Nc3ccc4[nH]ncc4c3)c3ccccc3n2)n1 [GW857175] | 0% | 0% | 16% | 15% | 10% | 28% | 25% | 16% | 0% | 28% |  |  |  |  | 
Clc1cc(Cl)cc(Nc2ccnc(Nc3cc(Cl)cc(Cl)c3)n2)c1 [GSK175726] | 0% | 8% | 8% | 10% | 0% | 49% | 11% | 0% | 0% | 0% |  |  |  |  | 
Cc1cccc(-c2nc(Nc3cccc(C(N)=O)c3)c3ccccc3n2)n1 [GW876019] | 63% | 14% | 14% | 0% | 0% | 0% | 33% | 17% | 23% | 4% |  |  |  |  | 
